DAX1 inh-1: DAX1 (NR0B1) inhibitors, primary screen, cell-based, HEK293, Gal4-DAX1, luciferase luminescence; Nuclear receptor subfamily 0 group B member 1 (Homo sapiens), P51843; HEK293 Gal4-DAX1 luciferase reporter; inhibition, % at 6.75 µM; actives 0.99% (n = 340,000);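 active = inhibition above the mean over all tested compounds plus 3 SD, cut at about 4.2% in these data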;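 note: 0% = DAX1-transfected cells with DMSO and 100% = empty-vector control cells with DMSO; inhibition shows as a rise in luminescence from relieved DAX1 repression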
Target sequence (P51843 207-470 limits assumed): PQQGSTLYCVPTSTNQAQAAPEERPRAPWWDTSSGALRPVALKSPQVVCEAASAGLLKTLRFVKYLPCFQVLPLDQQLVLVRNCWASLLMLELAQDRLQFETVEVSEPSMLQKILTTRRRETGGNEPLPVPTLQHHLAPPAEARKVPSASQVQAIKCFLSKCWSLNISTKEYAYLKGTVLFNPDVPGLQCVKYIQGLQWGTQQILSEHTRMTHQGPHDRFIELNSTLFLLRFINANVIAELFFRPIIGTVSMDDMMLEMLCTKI
hcDAF-12 act: H. contortus DAF-12 nuclear receptor activators, primary screen, cell-based, luminescence, HEK293, lit1-tk-luc reporter. HEK293 hcDAF-12 lit1-tk-luc reporter; 0% DMSO, 100% Δ7-dafachronic acid. activation, % at 6.8 µM. actives 1.4% (n = 370,000);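 active = activation above the mean of all tested compounds plus 3 SD, cut at about 5.5% in these data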;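 note: 100% = response to 3 µM Δ7-dafachronic acid high control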
hgDAF-12 ag: H. glycines DAF-12 receptor agonists, primary screen, cell-based, luminescence, HEK293, GAL4 fusion, UAS-luciferase. Nuclear hormone receptor DAF-12 (Heterodera glycines), GAL4 fusion. HEK293 GAL4-hgDAF12 UAS-luciferase reporter, agonist luminescence; normalized to butyrate control. activation, % at 6.8 µM. actives 1.8% (n = 370,000). AID 687014, 2013;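 active = activation above a cutoff set at the mean of all screened compounds plus 3 SD, cut at about 10% in these data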;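 note: 0% = DMSO wells and 100% = sodium butyrate wells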
ssDAF12 agonist: S. stercoralis DAF-12 nuclear receptor activators, primary screen, cell-based, luminescence, HEK293, GRIP1 co-expression, lit1-tk-luc; activation, % at 6.8 µM; HEK293 ssDAF-12/GRIP1 lit1-tk-luc reporter; % of 3 µM dafachronic acid response; Nuclear hormone receptor DAF-12 (Strongyloides stercoralis); actives 1% (n = 370,000);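 active = activation above the mean over all tested compounds plus 3 SD, cut at about 0.9% in these data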;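 note: 0% = DMSO-only wells and 100% = 3 µM delta7-dafachronic acid wells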
DAX1 inh-2: DAX1 (NR0B1) inhibitors on StAR promoter, primary screen, cell-based, luminescence, SF-1 (NR5A1), full-length DAX-1; inhibition, % at 6.8 µM; actives 1.1% (n = 370,000); HEK293T StAR-luciferase reporter, SF-1/DAX-1 repression relief;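 active = inhibition above the mean over all tested compounds plus 3 SD, cut at about 3.6% in these data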;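 note: 0% = DAX-1 cells with DMSO and 100% = cells lacking DAX-1 with DMSO; higher inhibition means more luminescence from relief of DAX-1 repression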
Starred values were filed as active, the others as inactive; . = no result shown. Sampled rows, rich in hits. Any-hit rate of the full collection: about 4.1%.

SMILES	DAX1 inh-1	hcDAF-12 act	hgDAF-12 ag	ssDAF12 agonist	DAX1 inh-2
O=C(N/N=C/c1cccnc1)c1cc(-c2ccc(Cl)cc2)nc2ccccc12	5.6*	1	3	-1	0
COC(=O)[C@@]12CCCCC3=C1N(CCC3)C(=O)[C@H]2CC(=O)NCc1ccc(C)o1	.	1	3	-1	-1
NS(=O)(=O)c1ccc(N2N=C(c3ccccc3)CC2c2ccccc2)cc1 (configuration not stated)	0	-1	3	-1	-1
COC(=O)[C@]12C[C@H](CC(=O)NCc3ccc(C)o3)C(=O)N(Cc3ccco3)C1=C[C@H](C(C)C)O[C@@H]2C1CC1	.	-3	5	-2	-1
Cc1cccc(-c2cc3nc4c(c(N5CCC6(CC5)OCCO6)n3n2)CCCC4)c1	-1	1	0	-1	1
C=CCn1cccc(C(=O)Nc2ccc(Cl)cc2)c1=O	-2	-1	3	-1	-1
Cc1cc(=O)[nH]c(SCc2nc3ccccc3s2)n1	0	1	0	0	1
COC(=O)c1ccc(-c2nc3cc(N)ccc3o2)cc1	-3	-3	-5	-2	-1
CCCc1nc2c3ccccc3ccn2c1Cc1ccc(OC)cc1C	.	3	1	1.0*	0
C/C(=N\NC(=O)c1ccc(Br)o1)c1cc2c(cc1NC(=O)CCC(=O)O)OCO2	1	1	6	0	2
CC(C)Cc1nnc(NC(=O)C2=COCCO2)s1	2	2	7	-1	3.8*
Oc1[nH]c2ccccc2c1/C=N/c1nccs1	2	5.7*	6	1	1
CN(Cc1ccccc1)C(=O)COC(=O)COc1ccc(C#N)cc1	1	-1	-3	-1	-1
CC1=C(C(=O)Nc2ccccn2)C(c2ccccc2Cl)NC(=S)N1 (configuration not stated)	1	2	11*	-1	2
CCN1CCN(Cc2ccc(NC(=O)Nc3ccc(OC)cc3)cc2)CC1	4.3*	0	9	-1	0
CCCCc1ccc(Nc2ncccc2C#N)cc1	1	5.8*	8	1	1
C=CCn1nc2ccccc2c1OCCO	3	6.0*	5	0	0
COc1cc(Cl)c(C)cc1NC(=O)c1cccc(OC)c1OC	0	0	11*	-1	1
Cc1nn2c(-c3ccncc3)nnc2c2ccccc12	0	-3	1	-1	0
CCOc1ncccc1C(=O)Nc1ccc(Cl)cc1	-2	2	4	-1	0
Cn1c(=O)c2c(-c3ccccc3)n(-c3ccccc3N)cc2n(C)c1=O	2	3	12*	0	2
COc1ccc(OC)c(C(C)NC(=O)c2ccc(Br)cc2)c1 (configuration not stated)	8.4*	0	0	-2	0
CCOc1ccc(CN2CCN(Cc3cccn3-c3nccs3)CC2CCO)cc1 (configuration not stated)	3	0	-1	-1	0
COc1cccc(C(=O)Nc2cccc(NC(=O)c3ccccc3Cl)c2)c1	0	-1	-3	-1	-1
CC(=O)c1cccc(OCc2cc(C(=O)N3C[C@H]4CC[C@H]3C4)no2)c1	1	1	8	0	2
SMILES	DAX1 inh-1	hcDAF-12 act	hgDAF-12 ag	ssDAF12 agonist	DAX1 inh-2
Cc1ccc(C(=O)NNCC(=O)Nc2ccc(Cl)cc2F)cc1	2	-2	2	-1	-1
CCCN1C(=O)c2cc(C(=O)O)ccc2C1O (configuration not stated)	0	2	-3	-1	0
CCn1c(=O)c2cc(C(=O)NCC(OC)OC)sc2c2ccccc21	6.2*	-2	-2	-1	0
O=C(CCC(=O)OCCOc1ccccc1)OCCOc1ccccc1	.	-1	-3	-1	1
CC1(NC(=S)NCCCCCCNC(=S)NC2(C)CCS(=O)(=O)C2)CCS(=O)(=O)C1 (configuration not stated)	5.0*	-1	0	-2	1
Cc1ccc(/C=C(\C#N)c2nc3ccccc3[nH]2)s1	1	5	8	0	3
N/C(=N\OC(=O)c1ccccc1F)c1cccc([N+](=O)[O-])c1	5.4*	0	2	-1	1
Cc1ccc(NC(=O)Cc2n[nH]c(=O)c3ccccc23)cc1S(=O)(=O)N1CCCCCC1	-1	-3	-7	-2	-4
COc1ccc(Nc2cnn(-c3nc4ccccc4s3)c(=O)c2Cl)cc1	0	0	2	0	0
c1ccc(OC2CCN(c3ncnc4sccc34)CC2)cc1	.	-6	-6	-3	.
CCOc1ccc(Nc2n[nH]c(=S)s2)cc1	1	3	12*	0	3
COc1ccc(-c2cc3nc4n(c(=O)c3s2)CCCCC4)cc1	7.8*	5	10	0	3
CN(C)C(CNC(=O)c1ccc(C2SCCS2)cc1)c1ccccc1 (configuration not stated)	1	2	8	0	1
COc1ccc(Cc2c(-c3ccc(Cl)cc3)nc3cc(C)c(Br)c(C)n23)c(C)c1	.	5	13*	0.9*	1
O=C(CNC(=O)c1ccco1)Nc1cccc(Cl)c1	0	5.8*	1	0	0
CC1C(O)=C(c2nc3ccccc3[nH]2)C(=N)N1c1ccccc1 (configuration not stated)	2	0	13*	-1	0
COc1ccc(-c2nc(CSCC(=O)N3CCN(C)CC3)c(C)o2)cc1OC	6.1*	-1	-3	-1	0
COc1ccc(/C=N/NC(=O)c2ccccc2O)cc1CN1CCOCC1	-1	6.0*	6	0	0
CN(C(=O)c1ccc(F)cc1)c1ccccc1C(=O)NCc1ccccc1	0	0	-3	-1	-2
CC1(C)Cc2c(c(N3CCOCC3)nc3sc(C(=O)Nc4ccccc4)c(N)c23)CO1	3	6.2*	12*	-1	1
Cc1ccc(S(=O)(=O)N2CCCCC2)cc1NC(=O)Cc1c[nH]c2ccccc12	0	5.8*	-1	0	0
